Source: PubChem BioAssay (Tox21)
Results filed as inconclusive are left out. Active and inactive are the calls of the source. Unless noted, calls come from the whole dose curve.

How the values were obtained:
[1] = qHTS assay to identify small molecule agonists of the vitamin D receptor (VDR) signaling pathway - cell viability counter screen (AID 743224; active = well fitted curve in the direction sought with a large enough effect in the repeat runs; an effect the other way counts as inactive or inconclusive; note: nearly all actives have a fitted effect of over 50% in size; note: potency is the fitted concentration of half-maximal effect)
How it was run: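 Luminescence from CellTiter-Glo, read after 30 min at room temperature, reports viability of VDR-bla cells treated with compounds for 16 h at 37C in the wells used for the beta-lactamase FRET read.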

[2] = qHTS assay to identify small molecule antagonists of the vitamin D receptor (VDR) signaling pathway - cell viability counter screen (AID 743225; active = well fitted curve in the direction sought with a large enough effect in the repeat runs; an effect the other way counts as inactive or inconclusive; note: nearly all actives have a fitted effect of over 50% in size)
How it was run: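 Compounds were pinned onto VDR-bla HEK 293T cells together with 1-alpha,25-dihydroxyvitamin D3 at 3 nM final. After 16 h at 37C and 5% CO2 plus the reporter readout, cell viability was measured by CellTiter-Glo luminescence (30 min, room temperature).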

[3] = qHTS assay to identify small molecule agonists of the NFkB signaling pathway - cell viability counter screen (AID 1159515); note: series mostly up to about 61 µM; nearly all actives have a fitted effect of over 55% in size
How it was run: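 Luminescence from CellTiter-Glo (30 min, room temperature) gives viability, measured in the same wells as the beta-lactamase reporter read. Cells were NFkB-bla ME-180, 2,000 per well, treated 5 hr with compounds.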

[4] = qHTS assay to identify small molecule agonists of the endoplasmic reticulum stress response signaling pathway (AID 1159516; active = well fitted activation curve with a large enough effect in the signal ratio in the repeat runs, not every such curve was filed as active; the % refers to the signal ratio)
How it was run: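 Read-out is beta-lactamase cleavage of a FRET substrate (405 nm excitation; 460 and 530 nm emissions) in ESRE-bla HeLa cells after a 5 hr compound exposure at 37 C. Substrate incubation ran 2 hr at room temperature.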

[5] = qHTS assay to identify small molecule agonists of the endoplasmic reticulum stress response signaling pathway - cell viability counter screen (AID 1159517);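 note: HeLa cells carrying an ER stress response element beta-lactamase reporter; series mostly up to about 61 µM; nearly all actives have a fitted effect of over 50% in size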
How it was run: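 Luminescence readout: CellTiter-Glo, 30 min RT, same wells as the ESRE-bla reporter read. HeLa ESRE-bla, 1,500 cells/well, o/n 37 C; cpd 5 hr 37 C/5% CO2.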

[6] = qHTS assay to identify small molecule antagonists of the retinoid-related orphan receptor gamma (ROR-gamma) signaling pathway - cell viability counter screen (AID 1159520; active = well fitted curve in the direction sought with a large enough effect in the repeat runs; an effect the other way counts as inactive or inconclusive; note: nearly all actives have a fitted effect of over 50% in size)
How it was run: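 Tet-on ROR gamma CHO cells (1,000/well) were plated 4 hr, given compounds in DMSO for 2 hr at 37 C, then induced with 1 uM final doxycycline for 16 hr. Viability was read as ATP by CellTiter-Glo luminescence after 30 min.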

[7] = qHTS assay to identify small molecule agonists of the AP-1 signaling pathway - cell viability counter screen (AID 1159525); note: nearly all actives have a fitted effect of over 55% in size
How it was run: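 ME-180 AP-1-bla, 2500 cells/well, Opti-MEM + 0.5% dialyzed FBS; overnight 37 °C; cpd 15-pt titration, 5 h 37 °C; CellTiter-Glo 30 min RT; luminescence read; normalised to TOAB and DMSO controls.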

[8] = qHTS assay to identify small molecule agonists of the AP-1 signaling pathway (AID 1159526)
[9] = target: Nuclear receptor ROR-gamma (Homo sapiens) (UniProt P51449); assay: qHTS assay to identify small molecule antagonists of the retinoid-related orphan receptor gamma (ROR-gamma) signaling pathway (AID 1159521; active = well fitted curve in the direction sought with a large enough effect in the repeat runs; an effect the other way counts as inactive or inconclusive; note: nearly all actives have a fitted effect of over 50% in size; note: potency is the fitted concentration of half-maximal effect)
How it was run: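 Test compounds were applied to Tet-on RORγ CHO cells 2 h ahead of doxycycline hyclate (1 uM final). Luciferase reporter activity was quantified by luminescence after 16 h at 37 C and 5% CO2.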

[10] = target: Retinoic acid receptor RXR-alpha (Homo sapiens) (UniProt P19793); assay: qHTS assay to identify small molecule agonists of the RXR signaling pathway (AID 1159527); note: nearly all actives have a fitted effect of over 35% in size; note: potency is the fitted concentration of half-maximal effect
How it was run: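 Using 9-cis retinoic acid as the reference agonist, chemicals were tested in HEK 293T cells […] for 16 hr; substrate loading lasted 2 hr at room temperature.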

Measured: Potency

Retinoic acid receptor RXR-alpha (Homo sapiens), sequence (P19793 whole entry, looked up): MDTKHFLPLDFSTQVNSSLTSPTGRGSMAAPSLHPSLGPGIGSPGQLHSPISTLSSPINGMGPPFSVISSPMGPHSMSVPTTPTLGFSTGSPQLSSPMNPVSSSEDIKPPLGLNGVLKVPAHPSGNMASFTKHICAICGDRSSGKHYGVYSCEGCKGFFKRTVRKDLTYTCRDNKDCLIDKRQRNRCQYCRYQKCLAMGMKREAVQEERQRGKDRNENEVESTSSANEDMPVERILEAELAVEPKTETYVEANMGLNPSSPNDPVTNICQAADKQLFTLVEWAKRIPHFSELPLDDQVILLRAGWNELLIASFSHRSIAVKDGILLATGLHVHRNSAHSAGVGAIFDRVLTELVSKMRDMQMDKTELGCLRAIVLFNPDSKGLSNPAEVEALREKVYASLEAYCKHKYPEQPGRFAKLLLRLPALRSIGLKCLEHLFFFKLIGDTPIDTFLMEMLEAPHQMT

c1ccc2nc(N3CCNCC3)ccc2c1
not listed: [9] | [10]
inactive: all other assays above

CC1(C)C(C=C(Cl)Cl)C1C(=O)OC(C#N)c1ccc(F)c(Oc2ccccc2)c1 (configuration not stated)
inactive: [1] | [3] | [4] | [5] | [6] | [7]

COP(=S)(NC(C)C)Oc1ccc(C)cc1[N+](=O)[O-] (configuration not stated)
not listed: [9] | [10]
inactive: all other assays above

CC(C)(C)c1ccc(OP(=O)(Oc2ccccc2)Oc2ccccc2)cc1
inactive: [1] | [3] | [4] | [5] | [6] | [8]

CC(C)c1c(CN(C)C(C)Cc2ccccc2)n(C)n(-c2ccccc2)c1=O (configuration not stated)
not listed: [1] | [9] | [10]
inactive: all other assays above

CO/N=C(/C1=NOCCO1)c1ccccc1Oc1ncnc(Oc2ccccc2Cl)c1F
active: [9] 0.968 µM
inactive: [3] | [4] | [5] | [7] | [8]

O=C(Cl)c1ccccc1F
not listed: [9] | [10]
inactive: all other assays above

O=C(CCCCl)c1ccc(F)cc1
not listed: [7] | [9]
inactive: all other assays above

CSC(=O)c1c(C(F)F)nc(C(F)(F)F)c(C(=O)SC)c1CC(C)C
inactive: [3] | [4] | [5] | [7] | [8]
active: [1] 43.4 µM | [9] 54.2 µM

CN1CCc2cc(Cl)c(O)cc2[C@H]2c3ccccc3CC[C@@H]21
not listed: [9] | [10]
inactive: all other assays above

CC(C)=CCN1CC[C@@]2(C)c3cc(O)ccc3C[C@@H]1[C@@H]2C
not listed: [9] | [10]
inactive: all other assays above

CC(C)NCC(O)c1ccccc1Cl (configuration not stated)
not listed: [9]
inactive: all other assays above

CCCCN(CCCC)C(=S)S
not listed: [8] | [9]
inactive: all other assays above

N#Cc1c[nH]cc1-c1cccc2c1OC(F)(F)O2
active: [9] 17.2 µM | [10] 1.38 µM
not listed: [2] | [6]
inactive: all other assays above

OCC(Br)CBr (configuration not stated)
not listed: [9]
inactive: all other assays above

COc1ccc(Cc2nccc3cc(OC)c(OC)cc23)cc1OC
active: [9] 4.22 µM
not listed: [2] | [6]
inactive: all other assays above

CCCCN(CCCC)C(=S)[S-].CCCCN(CCCC)C(=S)[S-].[Ni+2]
not listed: [1] | [7] | [9]
inactive: all other assays above

C[C@]12CC[C@H]3[C@@H](CCC4=CC(=O)CC[C@@H]43)[C@@H]1CC[C@@H]2OC(=O)CCc1ccco1
inactive: [3] | [4] | [5] | [6] | [7]
active: [1] 21.1 µM

O=C(NC(=O)c1c(F)cccc1F)Nc1ccc(Oc2ccc(C(F)(F)F)cc2Cl)cc1F
active: [9] 24.3 µM
inactive: [3] | [4] | [5] | [7]

Oc1cccc(Cl)c1Cl
not listed: [8] | [9] | [10]
inactive: all other assays above

CCCCn1cc[n+](C)c1 (tested in a mixture with another compound)
not listed: [7] | [9]
inactive: all other assays above

CNC(=O)/C=C(\C)OP(=O)(OC)OC
not listed: [9] | [10]
inactive: all other assays above

COCCC#N
not listed: [5]
inactive: all other assays above

S=C=Nc1ccccc1
not listed: [5]
inactive: all other assays above

CCc1cccc(C)c1N(C(=O)CCl)[C@@H](C)COC
inactive: [1] | [3] | [4] | [5] | [7] | [8]

[O]=[Cr][O][Cr]=[O]
not listed: [5]
inactive: all other assays above

C[C@@H]1CC2=CC(=O)CC[C@@H]2[C@H]2CC[C@@]3(C)[C@@H](CC[C@]3(C)O)[C@@H]21
not listed: [6] | [9]
inactive: all other assays above

CCNc1nc(NC(C)C(C)C)nc(SC)n1 (configuration not stated)
not listed: [6] | [9]
inactive: all other assays above
